How the values were obtained:
Test in all cases: PBM binding z-score (relative to random genomic background probes); higher = stronger binding; sequences stand for … in GC…GCGATTGACAGCGTAGAATGAAGG
[1] = test system: FXR:RXRa (NR concentration 270 nM, RXRa partner concentration 90 nM)
Summary of the method: (§1)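 Each nuclear receptor dimer, without ligand, was incubated for 1 h on custom Agilent 4×180K protein-binding microarrays. Binding was detected with antibodies against each partner (one per run), and scanned fluorescence was regression-normalized. The binding z-scores are referenced to random human genomic background probes.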

[2] = test system: LXRa:RXRa (NR concentration 270 nM, RXRa partner concentration 90 nM)
Summary of the method: as §1

[3] = test system: LXRa homodimer (NR concentration 270 nM)
Summary of the method: as §1

[4] = test system: LXRb:RXRa (NR concentration 270 nM, RXRa partner concentration 90 nM)
Summary of the method: as §1

[5] = test system: LXRb homodimer (NR concentration 270 nM)
Summary of the method: as §1

[6] = test system: PPARa:RXRa (NR concentration 270 nM, RXRa partner concentration 90 nM)
Summary of the method: as §1

[7] = test system: PPARg:RXRa (NR concentration 180 nM, RXRa partner concentration 90 nM)
Summary of the method: as §1

[8] = test system: PPARg:RXRa 270nM:90nM, anti-RXR (NR concentration 270 nM, RXRa partner concentration 90 nM)
Summary of the method: as §1

[9] = test system: PPARg:RXRa 30nM:10nM, anti-RXR (NR concentration 30 nM, RXRa partner concentration 10 nM)
Summary of the method: as §1

[10] = test system: PPARg:RXRa 90nM:30nM, anti-RXR (NR concentration 90 nM, RXRa partner concentration 30 nM)
Summary of the method: as §1

[11] = test system: PPARg:RXRa DBDmut IVT, anti-RXR (DBD mutation: RXRa K156A/R161A, NR concentration 270 nM, RXRa partner concentration 90 nM)
Summary of the method: as §1

[12] = test system: PPARg:RXRa IVT, anti-PPARg (NR concentration 270 nM, RXRa partner concentration 90 nM)
Summary of the method: as §1

[13] = test system: PPARg DBDmut:RXRa IVT, anti-PPARg (DBD mutation: PPARg1 K132A/R137A, NR concentration 270 nM, RXRa partner concentration 90 nM)
Summary of the method: as §1

[14] = test system: PPARg DBDmut IVT, anti-PPARg (DBD mutation: PPARg1 K132A/R137A, NR concentration 270 nM)
Summary of the method: as §1

[15] = test system: PPARg homodimer (NR concentration 180 nM)
Summary of the method: as §1

[16] = test system: PXR:RXRa (NR concentration 270 nM, RXRa partner concentration 90 nM)
Summary of the method: as §1

[17] = test system: PXR homodimer (NR concentration 270 nM)
Summary of the method: as §1

[18] = test system: RARa:RXR (NR concentration 270 nM, RXRa partner concentration 90 nM)
Summary of the method: as §1

[19] = test system: RARa homodimer (NR concentration 270 nM)
Summary of the method: as §1

[20] = test system: RARb:RXRa (NR concentration 270 nM, RXRa partner concentration 90 nM)
Summary of the method: as §1

Sequence | PBM binding z-score [1] | PBM binding z-score [2] | PBM binding z-score [3] | PBM binding z-score [4] | PBM binding z-score [5] | PBM binding z-score [6] | PBM binding z-score [7] | PBM binding z-score [8] | PBM binding z-score [9] | PBM binding z-score [10] | PBM binding z-score [11] | PBM binding z-score [12] | PBM binding z-score [13] | PBM binding z-score [14] | PBM binding z-score [15] | PBM binding z-score [16] | PBM binding z-score [17] | PBM binding z-score [18] | PBM binding z-score [19] | PBM binding z-score [20]
ACTATAAGTTGAGACGAGGGCAACCGATAGGTTG | 1.18 | 0.684 | -0.161 | 0.115 | -0.00417 | 0.691 | 1.01 | 0.487 | 0.313 | 0.578 | 0.251 | 0.388 | 0.373 | -0.377 | 0.181 | 3.22 | 0.715 | 1.53 | 0.18 | 1.53
TCGTATAGGTAAATGCTAGGTGAAAGTCCGATCT | 0.843 | 0.876 | 0.236 | 0.653 | 0.0986 | 0.931 | 0.156 | 1.84 | 3.04 | 2.54 | 2.09 | 1.21 | 0.00787 | 0.782 | 0.833 | 0.373 | -0.198 | 0.889 | 0.867 | 0.432
AAGACAGGGTCACTAGGCCAGAGTAGGTACGAAT | 5.99 | 3.14 | -0.215 | 3.25 | -0.368 | 5.62 | 7.53 | 6.21 | 2.71 | 5.21 | 3.14 | 5.06 | 0.632 | 0.999 | 1.27 | 2.89 | 0.212 | 4.16 | -0.193 | 4.21
CCTAGCAGGCCTATCTGGGTCACTCAAGGCTTGA | 0.317 | 0.546 | -0.58 | 0.838 | -1.2 | 3.07 | 1.7 | 2.01 | -0.0826 | 1.15 | 3.65 | 4.63 | -0.467 | -0.863 | 0.541 | 0.789 | -0.468 | 1.38 | -0.645 | 0.909
ACTTATGGGTCAACGAGGTTATAGCACGCGTATA | 5.3 | 4.47 | 0.915 | 3.85 | 0.967 | 5.33 | 6.12 | 5.78 | 2.91 | 5.01 | 6.33 | 5.8 | 1.52 | 2.09 | 2.41 | 4.34 | 1.69 | 4.3 | 1.76 | 3.89
GCTTGTAGATAAAGGTTAAGAAAGACTAAGCTAA | 0.528 | 2.06 | 0.00551 | 1.54 | -0.409 | 2.29 | 1.41 | 2.24 | 0.494 | 1.88 | -0.151 | 0.466 | 0.79 | -0.0657 | 0.422 | 0.774 | -0.193 | 1.62 | 0.598 | 1.66
CGTACGAGGGCATGAGTTGATAGCAAATGCCGAT | 0.342 | 0.419 | -0.557 | 0.284 | -0.608 | 1.23 | 1.11 | 1.07 | 0.157 | 0.878 | 1.2 | 1.22 | -0.964 | -0.327 | 0.331 | 0.557 | 0.0171 | 0.533 | -0.662 | 2.01
GCATATAGGTAATACTAGGTGAAAGTCCGATTGT | 0.715 | 2.49 | 0.179 | 0.49 | -0.275 | 2.06 | 2.22 | 2.48 | 1.09 | 2.43 | 4.82 | 4.2 | 0.862 | 0.925 | 0.614 | 0.155 | 0.151 | 1.1 | 0.695 | 0.113
TATTGTAGATCAGCAGGTTAAGAAAGCTGGCCAA | -0.221 | -0.214 | -0.56 | -0.0553 | -0.105 | 0.342 | -0.269 | 0.483 | -0.249 | 0.429 | -0.472 | 0.909 | 0.264 | -0.14 | -0.31 | -0.184 | -0.219 | -0.00412 | -0.421 | -0.104
CCGACTGGGGCATAAGGCTACCATAAGCCAGCCC | -0.264 | -0.169 | -0.35 | -0.67 | -1.17 | 0.356 | 1.55 | 2.13 | 0.339 | 1.84 | 2.4 | 2.19 | -1.08 | -1.23 | 0.226 | -0.731 | -0.51 | -0.184 | 0.133 | 0.337
CCTCGGACGACAACAGGAGGTCAGAGCTGCCAGA | 0.715 | 1.65 | 1.91 | 1.42 | 0.113 | 1.73 | 0.478 | -0.0139 | -0.511 | -0.34 | -0.649 | 0.0157 | -0.728 | -1.24 | 1.84 | 1.67 | 0.467 | 2.11 | 0.372 | 1.96
TAGCCTAGGTCAGTCAGGGGCCAGTATAGAAAGC | 1.42 | 0.48 | -0.418 | 0.85 | -0.405 | 1.46 | 0.583 | 1.04 | -0.0718 | 0.829 | 0.759 | 1.71 | 0.0282 | -0.431 | 0.236 | 0.48 | -0.639 | 1.32 | -0.63 | 3.21
CCGAGTAGGTTATGGGGCGTTCAGGCAACGGTGA | 0.244 | 0.548 | -0.0765 | 0.47 | -0.285 | 1.67 | 2.44 | 3.87 | 1.97 | 3.39 | 2.68 | 2.65 | -0.225 | -0.53 | 0.696 | -0.0536 | -0.251 | 0.233 | -0.0281 | 0.904
CGTCCAAGGTCAATGGTCAGTGAAGAGATGACGG | 6.47 | 4.43 | 0.613 | 3.19 | 0.452 | 4.93 | 4.14 | 4.38 | 1.83 | 3.55 | 3.08 | 3.44 | 1.01 | -0.0239 | 2.84 | 3.33 | 1.16 | 3.98 | 0.654 | 5.08
ATACCAAGGGGATCGTGAGGTCGTTGATACTAAC | 0.492 | 0.487 | 0.291 | 1.26 | -0.272 | 0.97 | 0.267 | -0.0276 | -0.375 | -0.365 | -0.449 | -0.121 | -0.0494 | 0.0346 | -0.227 | 1.68 | 0.87 | 1.52 | -0.222 | 0.379

Source: the supplement of paper PMC6555819
